The text below walks through data of PubChem BioAssay.

The first experiment in a line: Primary imaging screen for DUSP6 inhibitors that restore phospho-Erk in transfected HeLa cells, chemical complementation (AID 609). The conditions noted are these: HeLa MKP-3 transfected, phospho-Erk imaging KS statistic; measured here: cell density z-score; at 10 µM; cells stimulated with TPA for 15 min.
In turn, `Cc1cccc(C)c1N1C(=O)C2ON(c3ccccc3)C(c3ccncc3)C2C1=O` (stereo not drawn) registered a z-score of 1.05.
The same measure, in the same setting: for `COc1ccc(C2C=C(c3ccc(Cl)cc3)Nc3nc(NC(C)=O)nn32)cc1` (stereo not drawn) the value was -0.557; for `CC(C)Cc1ccc(C(C)C(=O)O)cc1` (stereo not drawn), -0.577; for `COCCCNc1nc(-c2ccncc2)nc2ccccc12`, 1.01.
Still for that read-out and setting: for `CCCOC(=O)C1[C@H]2C(=O)N(Cc3ccco3)C[C@]23C=C[C@H]1O3` (stereo partly drawn) the value was -0.841.
On the same count and under the same terms, for `COc1ccc(CNC(=O)[C@H](C)NC(=O)C2CCN(S(=O)(=O)c3ccc(C)cc3)CC2)cc1` the value was -1.17.
Take `N#C/C(=N\O)c1nc(-c2ccccc2)cs1`: the z-score was found to be 0.00555.
Still for that read-out and setting: for `Oc1ccc(Br)cc1-c1cc(-c2ccccc2F)[nH]n1` the value was -1.09; for `COc1ccc(/C(O)=C2/C(=O)C(=O)N(CCN3CCOCC3)C2c2ccccn2)cc1OC` (stereo not drawn), 1.75; for `CCOc1ccc(/C(O)=C2/C(=O)C(=O)N(c3nc(C)c(C)s3)C2c2ccco2)cc1` (stereo not drawn), -0.851.
On the same count and under the same terms, the result for `O=C1C2ON(c3ccccc3)C(c3ccncc3)C2C(=O)N1c1ccccc1` (stereo not drawn) reads 0.798; that for `CCOC(=O)N1CCN(/C=C(\C#N)c2nc3ccccc3s2)CC1`, 1.93; that for `CCOc1ccc(C2C(C(=O)c3ccc(C)o3)=C(O)C(=O)N2CCN2CCOCC2)cc1OC` (stereo not drawn), 0.462.
Same read-out and setting: the result for `CC(C)(C)c1ccc(C(O)CCCN2CCC(C(O)(c3ccccc3)c3ccccc3)CC2)cc1` (stereo not drawn) reads 0.975; that for `O=C(O)CCCCCN1C(=O)CCC1=O`, -0.0667.
`CC(=O)O[C@H]1C(=O)[C@]2(C)[C@H]([C@H](OC(=O)c3ccccc3)[C@]3(O)C[C@H](OC(=O)[C@H](O)[C@@H](NC(=O)c4ccccc4)c4ccccc4)C(C)=C1C3(C)C)[C@]1(OC(C)=O)CO[C@@H]1C[C@@H]2O` yielded a z-score of 0.529.
On to `CC[N+](C)(C)Cc1ccccc1Br`, for which the z-score is -1.09.
Same read-out and setting: the result for `O=C1C(CCS(=O)c2ccccc2)C(=O)N(c2ccccc2)N1c1ccccc1` (stereo not drawn) reads 0.561.
Same read-out and setting: for `Cc1ccc(N2C(=O)C3ON(c4ccccc4)C(c4ccncc4)C3C2=O)c(C)c1` (stereo not drawn) the value was 0.138.
Still for that read-out and setting: the result for `N#Cc1nc(-c2ccccc2Cl)oc1N1CCCCC1` reads 1.98; that for `CC1=CC(c2ccccc2)n2nc(N3C(=O)C4CC=CCC4C3=O)nc2N1` (stereo not drawn), 0.978; that for `CCN(CC)CCn1c(O)c(N=O)c2ccccc21`, -0.589.
On to `Cc1ccc2nc(NCc3ccccc3)[nH]c2c1`, for which the z-score is -0.018.
Still for that read-out and setting: the result for `COc1cccc(-c2nc(NC(C)(C)C)c3ccccc3n2)c1O` reads 0.222; that for `O=C1C2ON(c3ccccc3)C(c3ccncc3)C2C(=O)N1c1ccc(Br)cc1` (stereo not drawn), -0.515; that for `CCC(=O)O[C@@H]1CC(=O)O[C@H](C)CC=CC=C[C@@H](O)[C@H](C)C[C@H](CC=O)[C@H](O[C@H]2O[C@H](C)[C@@H](O[C@H]3C[C@@](C)(O)[C@@H](OC(=O)CC)[C@H](C)O3)[C@H](N(C)C)[C@H]2O)[C@H]1OC`, -0.528.
Still for that read-out and setting: for `O=C1CC(N(O)C2CC(=O)N(Cc3ccccc3)C2=O)C(=O)N1Cc1ccccc1` (stereo not drawn) the value was -0.0667.
Same read-out and setting: for `CC1(C)CC(NC(=O)C23CCC(C)(/C(=N/O)C2)C3(C)C)CC(C)(C)N1` (stereo not drawn) the value was -1.2; for `O=c1[nH]c(-c2ccccn2)nc2ccccc12`, 0.0403; for `Cc1nnc(SCC2=C(C(=O)O)N3C(=O)[C@@H](NC(=O)Cn4cnnn4)[C@H]3SC2)s1`, -0.857.
In turn, `O=C(O)c1cc(=O)c2c(OCC(O)COc3cccc4oc(C(=O)O)cc(=O)c34)cccc2o1` had a z-score of -1.42.
Still for that read-out and setting: for `c1ccc(-c2nc(NCC3CCCO3)c3ccccc3n2)nc1` (stereo not drawn) the value was 1.77; for `CC[C@H]1OC(=O)C[C@@H](O)[C@H](C)[C@@H](O[C@@H]2O[C@H](C)C[C@H](N(C)C)[C@H]2O)[C@@H](CC=O)C[C@@H](C)C(=O)C=C[C@]2(C)O[C@H]2[C@@H]1C`, 0.794.
Same read-out and setting: the result for `CC(C)NCC(O)COc1cccc2[nH]ccc12` (stereo not drawn) reads 0.107; that for `Cc1ccc2cc(CN(C(=O)c3ccco3)c3ccccc3C)c(=O)[nH]c2c1`, 1.77; that for `CN1CCN(Cc2c(O)ccc3c(-c4ccccc4)cc(=O)oc23)CC1`, 0.437.
The same measure, in the same setting: for `Cc1cc(N2C(=O)C(=O)/C(=C(/O)c3ccccc3)C2c2cccc(Br)c2)no1` (stereo not drawn) the value was 0.294.
In the case of `COc1ccc(C(=O)Nc2nc(N)n(-c3ccccc3)n2)cc1OC`, the z-score was -1.01.
Still for that read-out and setting: the result for `Cc1ccc(N2C(=O)C3ON(c4ccccc4)C(c4ccncc4)C3C2=O)cc1` (stereo not drawn) reads -0.368.

The experiment is the same for the next values; noted with them: HeLa MKP-3 transfected, phospho-Erk imaging KS statistic; measured here: nuclear c-Myc green intensity z-score; at 10 µM; cells stimulated with TPA for 15 min.
For the compound `Cc1cccc(C)c1N1C(=O)C2ON(c3ccccc3)C(c3ccncc3)C2C1=O` (stereo not drawn), the z-score came out at 0.0518.
Consider `COc1ccc(C2C=C(c3ccc(Cl)cc3)Nc3nc(NC(C)=O)nn32)cc1` (stereo not drawn), for which the z-score is 0.239.
On the same count and under the same terms, the result for `CC(C)Cc1ccc(C(C)C(=O)O)cc1` (stereo not drawn) reads -0.145; that for `COCCCNc1nc(-c2ccncc2)nc2ccccc12`, -0.929; that for `CCCOC(=O)C1[C@H]2C(=O)N(Cc3ccco3)C[C@]23C=C[C@H]1O3` (stereo partly drawn), 0.28.
Compound `COc1ccc(CNC(=O)[C@H](C)NC(=O)C2CCN(S(=O)(=O)c3ccc(C)cc3)CC2)cc1` had a z-score of 1.31.
Same read-out and setting: for `N#C/C(=N\O)c1nc(-c2ccccc2)cs1` the value was 1.35.
Same read-out and setting: the result for `Oc1ccc(Br)cc1-c1cc(-c2ccccc2F)[nH]n1` reads 2.76.
The same measure, in the same setting: for `COc1ccc(/C(O)=C2/C(=O)C(=O)N(CCN3CCOCC3)C2c2ccccn2)cc1OC` (stereo not drawn) the value was -1.41; for `CCOc1ccc(/C(O)=C2/C(=O)C(=O)N(c3nc(C)c(C)s3)C2c2ccco2)cc1` (stereo not drawn), 0.684.
In the case of `O=C1C2ON(c3ccccc3)C(c3ccncc3)C2C(=O)N1c1ccccc1` (stereo not drawn), the z-score is -1.22.
The same measure, in the same setting: the result for `CCOC(=O)N1CCN(/C=C(\C#N)c2nc3ccccc3s2)CC1` reads 0.746; that for `CCOc1ccc(C2C(C(=O)c3ccc(C)o3)=C(O)C(=O)N2CCN2CCOCC2)cc1OC` (stereo not drawn), 0.354; that for `CC(C)(C)c1ccc(C(O)CCCN2CCC(C(O)(c3ccccc3)c3ccccc3)CC2)cc1` (stereo not drawn), 0.958.
Still for that read-out and setting: for `O=C(O)CCCCCN1C(=O)CCC1=O` the value was -0.815.
Still for that read-out and setting: for `CC(=O)O[C@H]1C(=O)[C@]2(C)[C@H]([C@H](OC(=O)c3ccccc3)[C@]3(O)C[C@H](OC(=O)[C@H](O)[C@@H](NC(=O)c4ccccc4)c4ccccc4)C(C)=C1C3(C)C)[C@]1(OC(C)=O)CO[C@@H]1C[C@@H]2O` the value was 0.25; for `CC[N+](C)(C)Cc1ccccc1Br`, -0.375.
`O=C1C(CCS(=O)c2ccccc2)C(=O)N(c2ccccc2)N1c1ccccc1` (stereo not drawn) showed a z-score of 0.78.
On the same count and under the same terms, for `Cc1ccc(N2C(=O)C3ON(c4ccccc4)C(c4ccncc4)C3C2=O)c(C)c1` (stereo not drawn) the value was -0.827; for `N#Cc1nc(-c2ccccc2Cl)oc1N1CCCCC1`, -2.24.
Same read-out and setting: the result for `CC1=CC(c2ccccc2)n2nc(N3C(=O)C4CC=CCC4C3=O)nc2N1` (stereo not drawn) reads -0.382; that for `CCN(CC)CCn1c(O)c(N=O)c2ccccc21`, -0.252.
The same measure, in the same setting: for `Cc1ccc2nc(NCc3ccccc3)[nH]c2c1` the value was -0.878; for `COc1cccc(-c2nc(NC(C)(C)C)c3ccccc3n2)c1O`, 0.227.
Take `O=C1C2ON(c3ccccc3)C(c3ccncc3)C2C(=O)N1c1ccc(Br)cc1` (stereo not drawn): the z-score is -1.17.
On the same count and under the same terms, for `CCC(=O)O[C@@H]1CC(=O)O[C@H](C)CC=CC=C[C@@H](O)[C@H](C)C[C@H](CC=O)[C@H](O[C@H]2O[C@H](C)[C@@H](O[C@H]3C[C@@](C)(O)[C@@H](OC(=O)CC)[C@H](C)O3)[C@H](N(C)C)[C@H]2O)[C@H]1OC` the value was -0.404.
Still for that read-out and setting: the result for `O=C1CC(N(O)C2CC(=O)N(Cc3ccccc3)C2=O)C(=O)N1Cc1ccccc1` (stereo not drawn) reads 1.6; that for `CC1(C)CC(NC(=O)C23CCC(C)(/C(=N/O)C2)C3(C)C)CC(C)(C)N1` (stereo not drawn), 0.0129; that for `O=c1[nH]c(-c2ccccn2)nc2ccccc12`, 0.157.
Still for that read-out and setting: the result for `Cc1nnc(SCC2=C(C(=O)O)N3C(=O)[C@@H](NC(=O)Cn4cnnn4)[C@H]3SC2)s1` reads 0.639; that for `O=C(O)c1cc(=O)c2c(OCC(O)COc3cccc4oc(C(=O)O)cc(=O)c34)cccc2o1`, 1.02; that for `c1ccc(-c2nc(NCC3CCCO3)c3ccccc3n2)nc1` (stereo not drawn), -0.891.
Turning to `CC[C@H]1OC(=O)C[C@@H](O)[C@H](C)[C@@H](O[C@@H]2O[C@H](C)C[C@H](N(C)C)[C@H]2O)[C@@H](CC=O)C[C@@H](C)C(=O)C=C[C@]2(C)O[C@H]2[C@@H]1C`, the z-score is -0.225.
Still for that read-out and setting: the result for `CC(C)NCC(O)COc1cccc2[nH]ccc12` (stereo not drawn) reads -0.142; that for `Cc1ccc2cc(CN(C(=O)c3ccco3)c3ccccc3C)c(=O)[nH]c2c1`, -1.81; that for `CN1CCN(Cc2c(O)ccc3c(-c4ccccc4)cc(=O)oc23)CC1`, -1.09.
On the same count and under the same terms, for `Cc1cc(N2C(=O)C(=O)/C(=C(/O)c3ccccc3)C2c2cccc(Br)c2)no1` (stereo not drawn) the value was -0.11; for `COc1ccc(C(=O)Nc2nc(N)n(-c3ccccc3)n2)cc1OC`, 1.47.
On the same count and under the same terms, the result for `Cc1ccc(N2C(=O)C3ON(c4ccccc4)C(c4ccncc4)C3C2=O)cc1` (stereo not drawn) reads -0.198.
